In PubChem BioAssay (Tox21):
Inconclusive results are not listed. Calls of active or inactive are those of the source. Unless noted, the call rests on the fitted dose curve; in most records, active means well fitted curve in the direction sought with a large enough effect in the repeat runs; inconclusive means weak or mixed curves; inactive means no such curve, though single readings can be large; an effect the other way counts as inactive or inconclusive.

What was measured:
[1] = qHTS assay to identify small molecule agonists of the RXR signaling pathway - cell viability counter screen (AID 1159529);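 further: HEK 293T cells carrying an RXR-alpha UAS beta-lactamase reporter; nearly all actives have a fitted effect of over 50% in size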
Outline: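 Counter screen: CellTiter-Glo luminescence. Cells: RXR-alpha-UAS-bla HEK 293T. Medium: 2% charcoal-stripped FBS. Treatment: 16 h, 37 C. Reagent incubation: 30 min, RT.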

[2] = qHTS assay to identify small molecule antagonists of the retinoic acid receptor (RAR) signaling pathway (AID 1159552; further: nearly all actives have a fitted effect of over 50% in size)
Outline: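 Antagonism of retinol-induced RARE reporter activity was measured in C3RL4 cells. Exposure to compounds and 1 uM final retinol lasted 6 hr at 37 C, with luminescence as endpoint.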

[3] = qHTS assay to identify small molecule agonists of the retinoic acid receptor (RAR) signaling pathway (AID 1159553)
Outline: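 Cell line C3RL4, RARE luciferase reporter. Treatment: compounds in DMSO, 6 hr, 37 C, 5% CO2, after overnight plating. Detection: luminescence, 30 min RT after reagent.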

[4] = qHTS assay to identify small molecule antagonists of the estrogen related receptor (ERR) signaling pathway from Tox21 library - cell viability counter screen (AID 1224834); further: nearly all actives have a fitted effect of over 30% in size
Outline: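 Viability readout (CellTiter-Fluor fluorescence, 30 min at 37 C) multiplexed with the ERR assay; cells treated 17.5 h at 37 C with compounds delivered in DMSO.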

[5] = target: Luciferin 4-monooxygenase (Photinus pyralis) (UniProt P08659); assay: qHTS assay to identify small molecule inhibitors of firefly luciferase (AID 1224835); further: nearly all actives have a fitted effect of over 25% in size
Luciferin 4-monooxygenase (Photinus pyralis), sequence (P08659 whole entry, looked up): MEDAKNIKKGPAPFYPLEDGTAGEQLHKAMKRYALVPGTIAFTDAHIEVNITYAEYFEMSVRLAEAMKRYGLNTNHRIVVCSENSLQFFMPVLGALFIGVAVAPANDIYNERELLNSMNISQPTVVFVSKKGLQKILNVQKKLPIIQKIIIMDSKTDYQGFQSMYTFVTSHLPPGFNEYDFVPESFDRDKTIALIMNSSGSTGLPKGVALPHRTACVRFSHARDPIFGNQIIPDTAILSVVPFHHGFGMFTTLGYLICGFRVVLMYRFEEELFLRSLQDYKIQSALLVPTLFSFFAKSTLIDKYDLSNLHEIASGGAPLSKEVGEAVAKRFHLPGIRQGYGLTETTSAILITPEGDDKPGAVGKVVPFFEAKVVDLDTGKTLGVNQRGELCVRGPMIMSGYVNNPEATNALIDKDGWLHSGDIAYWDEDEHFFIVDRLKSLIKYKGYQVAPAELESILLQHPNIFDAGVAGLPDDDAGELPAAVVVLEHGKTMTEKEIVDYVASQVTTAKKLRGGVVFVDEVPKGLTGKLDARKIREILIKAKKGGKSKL
Outline: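 Quantitative HTS format; KM concentrations of both substrates. Purified P. pyralis FLuc activity quantified from luminescence images.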

[6] = qHTS assay to identify small molecule agonists of the constitutive androstane receptor (CAR) signaling pathway - cell viability counter screen (AID 1224836); further: nearly all actives have a fitted effect of over 45% in size
Outline: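 Double-stable HepG2 hepatoma cells (hCAR plus CYP2B6-2.2kb) are treated for 23 h at 37 C with test compounds in 15-point concentration series. PK11195 at 0.75 uM final is co-added. Cell viability is quantified by CellTiter-Fluor.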

[7] = qHTS assay to identify small molecule antagonists of the constitutive androstane receptor (CAR) signaling pathway - cell viability counter screen (AID 1224837); further: nearly all actives have a fitted effect of over 45% in size
Outline: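 Fluorescence from CellTiter-Fluor served as the viability signal. Human hepatoma HepG2 cells stably bearing hCAR and CYP2B6-2.2kb received compound plus CITCO (50 nM final) for 23 hr.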

[8] = target: Nuclear receptor subfamily 1 group I member 3 (Homo sapiens) (UniProt Q14994); assay: qHTS assay to identify small molecule agonists of the constitutive androstane receptor (CAR) signaling pathway (AID 1224839);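 further: HepG2 cells stably carrying human CAR and a CYP2B6 luciferase reporter; nearly all actives have a fitted effect of over 15% in size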
Nuclear receptor subfamily 1 group I member 3 (Homo sapiens), sequence (Q14994 whole entry, looked up): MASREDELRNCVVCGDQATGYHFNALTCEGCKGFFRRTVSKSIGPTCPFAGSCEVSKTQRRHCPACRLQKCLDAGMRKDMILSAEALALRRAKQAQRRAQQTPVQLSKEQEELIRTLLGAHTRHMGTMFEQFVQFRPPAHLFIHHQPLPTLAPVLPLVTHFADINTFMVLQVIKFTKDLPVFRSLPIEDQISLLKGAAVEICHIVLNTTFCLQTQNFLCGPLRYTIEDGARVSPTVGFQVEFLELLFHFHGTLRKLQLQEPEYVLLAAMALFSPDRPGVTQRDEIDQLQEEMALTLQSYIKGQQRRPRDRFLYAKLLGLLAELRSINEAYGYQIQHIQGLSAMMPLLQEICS
Outline: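 Readout: firefly luciferase luminescence via ONE-Glo. System: HepG2 double-stable for hCAR and CYP2B6-2.2kb. Conditions: 15-point compound titration, PK11195 at 0.75 uM final, 24 h incubation.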

[9] = qHTS assay to identify small molecule antagonists of the estrogen related receptor signaling pathway with the pleiotropic PPARgamma coactivator (PGC) from Tox21 10K library - cell viability counter screen (AID 1224840; active means well fitted cell-killing curve with a large enough effect in the repeat runs, not every such curve was filed as active; further: nearly all actives have a fitted effect of over 40% in size)
Outline: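 Compounds in DMSO, alongside positive and negative controls, were pinned onto PGC/ERR cells (2,000 per well). Exposure lasted 17.5 hours at 37 C, followed by a 30-minute CellTiter-Fluor incubation and fluorescence reading.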

[10] = qHTS assay to identify small molecule agonists of the hypoxia (HIF-1) signaling pathway - cell viability counter screen (AID 1224844; calls by dose curve; further: nearly all actives have a fitted effect of over 50% in size)
Outline: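 Luminescent ATP content (CellTiter-Glo, 30 min, room temperature) served as the viability measure in HRE-bla ME-180 cells exposed to compounds for 17 hrs in low-serum medium (0.5% dialyzed FBS).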

[11] = qHTS assay to identify small molecule agonists of H2AX (AID 1224845; active means well fitted activation curve with a large enough effect in the signal ratio in the repeat runs, not every such curve was filed as active; the % refers to the signal ratio)
Outline: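 Wild-type CHO-K1 cells plated overnight, then exposed 3 hr at 37C to compounds at 15 concentrations (0.76% DMSO). Lysed, then HTRF anti-pH2AX(S139)-cryptate/anti-H2AX-d2 detection after 24 hr at room temperature; emissions 665 and 620 nm.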

[12] = qHTS assay to identify small molecule agonists of the hypoxia (HIF-1) signaling pathway (AID 1224846; active means well fitted activation curve with a large enough effect in the signal ratio in the repeat runs, not every such curve was filed as active; the % refers to the signal ratio)
Outline: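 Measured by blue/green FRET after loading CCF4-AM: beta-lactamase expressed from a hypoxia response element in ME-180 cells. Test agents were delivered in DMSO and left 17 hrs; cells had been plated 5 hrs earlier in low-serum (0.5% dialyzed FBS) medium.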

[13] = qHTS assay to identify small molecule agonists of H2AX - cell viability counter screen (AID 1224847; calls by dose curve; further: top concentration of the series differs between compounds; nearly all actives have a fitted effect of over 30% in size)
Outline: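 For this counter screen, overnight-attached CHO-K1 cells received test compounds (15 concentrations, 0.76% DMSO final); 3 hr later at 37C, CellTiter-Glo reagent was added and luminescence recorded after 30 min at room temperature.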

[14] = qHTS RealTime-Glo MT Cell Viability Assay in HepG2 cells - 24 hour (AID 1224867); further: nearly all actives have a fitted effect of over 50% in size
Outline: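 Real-time, nonlytic viability: 600 HepG2 cells/well mixed with NanoLuc enzyme plus prosubstrate; 5 h settle, compound (DMSO) added by pintool; luminescence monitored over 40 h at 37 C.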

[15] = target: Nuclear receptor subfamily 1 group I member 3 (Homo sapiens) (UniProt Q14994); assay: qHTS assay to identify small molecule antagonists of the constitutive androstane receptor (CAR) signaling pathway (AID 1224838);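 further: HepG2 cells stably expressing hCAR with CYP2B6 luciferase reporter stimulated by CITCO; nearly all actives have a fitted effect of over 40% in size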
Outline: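 Quantitative HTS in double-stable HepG2-CYP2B6-hCAR cells. After 4 h plating, cells get compound (15 concentrations) and CITCO at 50 nM final, incubate 24 h at 37 C, then ONE-Glo luminescence is read.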

[16] = target: Thyrotropin receptor (Homo sapiens) (UniProt P16473); assay: qHTS assay to identify small molecule agonists of the thyroid stimulating hormone receptor (TSHR) signaling pathway (AID 1224843; calls by dose curve; further: nearly all actives have a fitted effect of over 45% in size)
Thyrotropin receptor (Homo sapiens), sequence (P16473 whole entry, looked up): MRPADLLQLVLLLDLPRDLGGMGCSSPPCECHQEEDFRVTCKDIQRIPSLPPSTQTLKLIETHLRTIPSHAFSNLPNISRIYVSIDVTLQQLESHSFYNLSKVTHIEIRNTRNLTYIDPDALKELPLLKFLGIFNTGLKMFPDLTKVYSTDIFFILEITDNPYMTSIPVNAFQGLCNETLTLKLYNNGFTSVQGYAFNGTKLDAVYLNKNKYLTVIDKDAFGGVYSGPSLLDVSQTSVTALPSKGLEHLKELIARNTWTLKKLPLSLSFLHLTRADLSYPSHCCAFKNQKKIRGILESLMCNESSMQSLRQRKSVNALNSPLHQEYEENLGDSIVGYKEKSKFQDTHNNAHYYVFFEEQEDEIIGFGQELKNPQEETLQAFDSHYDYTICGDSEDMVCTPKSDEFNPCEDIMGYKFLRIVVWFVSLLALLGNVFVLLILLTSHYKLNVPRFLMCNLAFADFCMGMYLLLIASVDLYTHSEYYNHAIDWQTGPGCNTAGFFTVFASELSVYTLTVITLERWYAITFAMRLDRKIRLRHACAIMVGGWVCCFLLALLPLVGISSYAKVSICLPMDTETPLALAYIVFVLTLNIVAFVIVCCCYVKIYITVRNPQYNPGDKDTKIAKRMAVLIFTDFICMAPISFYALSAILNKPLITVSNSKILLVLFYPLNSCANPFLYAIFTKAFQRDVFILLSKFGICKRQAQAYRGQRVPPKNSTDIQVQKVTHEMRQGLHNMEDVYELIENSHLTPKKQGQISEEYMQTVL
Outline: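 TSHR-expressing HEK293 cells (800 per well) were exposed to compounds for 30 min at room temperature. cAMP was then detected by HTRF competition with cAMP-d2 and anti-cAMP cryptate, read after 1 h at room temperature. Fifteen concentrations, triplicate.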

[17] = qHTS assay to identify small molecule antagonists of the estrogen related receptor signaling pathway with the pleiotropic PPARgamma coactivator (PGC) from Tox21 10K library (AID 1224841; call rule not given here)
Outline: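 Compound exposure ran 18 hours at 37 C in PGC/ERR cells (2,000/well) that had first rested 6 hours in a 37 C/5% CO2 incubator. Luciferase activity was then detected with One-Glo after a 30-minute room-temperature step.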

[18] = qHTS assay to identify small molecule antagonists of the estrogen related receptor (ERR) signaling pathway from Tox21 library (AID 1224848); further: nearly all actives have a fitted effect of over 50% in size
Outline: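 Cells: ERR line, 2,000/well; 6 h preincubation 37 C/5% CO2. Cpd in DMSO via pin tool; 18 h, 37 C. ONE-Glo, 30 min RT, luminescence.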

[19] = qHTS assay to identify small molecule agonists of the estrogen related receptor (ERR) signaling pathway from Tox21 library (AID 1224849; calls by dose curve; further: nearly all actives have a fitted effect of over 15% in size); settings: ERR reporter cell line, ONE-Glo luciferase, 18 h; at 92.4 µM (top of the series) unless noted
Outline: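 We plated ERR reporter cells, waited 6 h, added compounds in DMSO by pin tool and incubated them 18 h at 37 C. ONE-Glo was then added and luminescence read after 30 min.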
On the % scale 0 is the no-effect control and ±100 the full control effect.

O=C(NCN1CCOCC1)c1cnccn1
inactive: outcome [1] | outcome [2] | Potency [3] | outcome [4] | Potency [5] | outcome [6] | outcome [7] | Potency [8] | outcome [9] | outcome [10] | outcome [11] | outcome [12] | outcome [13] | outcome [14]

CC(=O)O[Si](C)(OC(C)=O)OC(C)=O
inactive: outcome [1] | outcome [2] | Potency [3] | outcome [4] | Potency [5] | outcome [6] | outcome [7] | Potency [15] | Potency [8] | outcome [9] | outcome [16] | outcome [10] | outcome [11] | outcome [12] | outcome [13] | outcome [14]

c1ccc(-c2nn[nH]n2)cc1
inactive: outcome [1] | outcome [2] | Potency [3] | outcome [4] | Potency [5] | outcome [6] | outcome [7] | Potency [8] | outcome [9] | outcome [17] | outcome [10] | outcome [11] | outcome [12] | Potency [18] | activity change, positive = activation [19] 8.29% | outcome [14]

OC1(c2ccc(Cl)cc2)CCNCC1
inactive: outcome [1] | outcome [2] | Potency [3] | outcome [4] | Potency [5] | outcome [6] | outcome [7] | Potency [8] | outcome [9] | outcome [16] | outcome [10] | outcome [11] | outcome [12] | outcome [13] | outcome [14]

CC(=O)C(C)O (stereo unspecified)
inactive: outcome [1] | outcome [2] | Potency [3] | outcome [4] | Potency [5] | outcome [6] | outcome [7] | Potency [15] | Potency [8] | outcome [9] | outcome [16] | outcome [11] | outcome [12] | outcome [13] | outcome [14]

CCCCOCC(C)O (stereo unspecified)
inactive: outcome [1] | outcome [2] | Potency [3] | outcome [4] | Potency [5] | outcome [6] | outcome [7] | Potency [15] | Potency [8] | outcome [9] | outcome [16] | outcome [10] | outcome [11] | outcome [12] | outcome [13] | outcome [14]

C=CCCCCCCCC
inactive: outcome [1] | outcome [2] | Potency [3] | outcome [4] | Potency [5] | outcome [6] | outcome [7] | Potency [15] | Potency [8] | outcome [9] | outcome [16] | outcome [10] | outcome [11] | outcome [12] | outcome [13] | outcome [14]

CC(=O)OCC(=O)Nc1cc(C#N)cc(NC(=O)COC(C)=O)c1Cl
inactive: outcome [1] | outcome [2] | Potency [3] | outcome [4] | Potency [5] | outcome [6] | Potency [15] | Potency [8] | outcome [16] | outcome [10] | outcome [11] | outcome [12] | outcome [14]
